Results on one compound are retold here after the supplement of paper PMC11732987, “Enantioselective OTUD7B fragment discovery through chemoproteomics screening and high-throughput optimisation” (Communications Chemistry, 2025).

Each structure is given as a SMILES string. Unmarked numbers belong to inactive results.

What all share (assay): log2 ratio of Biotin-Ahx-Ub-VS probe labelling (fragment/DMSO); higher = less target engagement (more negative = stronger competition), active = hit call of the paper (q ≤ 0.05, log2 ratio ≤ -1)
Conditions in all cases: compound concentration: 200 uM; treatment time: 3 h

One assay concerns the target T1, USP42 (UniProt Q9H9J4).
T1 sequence (whole entry): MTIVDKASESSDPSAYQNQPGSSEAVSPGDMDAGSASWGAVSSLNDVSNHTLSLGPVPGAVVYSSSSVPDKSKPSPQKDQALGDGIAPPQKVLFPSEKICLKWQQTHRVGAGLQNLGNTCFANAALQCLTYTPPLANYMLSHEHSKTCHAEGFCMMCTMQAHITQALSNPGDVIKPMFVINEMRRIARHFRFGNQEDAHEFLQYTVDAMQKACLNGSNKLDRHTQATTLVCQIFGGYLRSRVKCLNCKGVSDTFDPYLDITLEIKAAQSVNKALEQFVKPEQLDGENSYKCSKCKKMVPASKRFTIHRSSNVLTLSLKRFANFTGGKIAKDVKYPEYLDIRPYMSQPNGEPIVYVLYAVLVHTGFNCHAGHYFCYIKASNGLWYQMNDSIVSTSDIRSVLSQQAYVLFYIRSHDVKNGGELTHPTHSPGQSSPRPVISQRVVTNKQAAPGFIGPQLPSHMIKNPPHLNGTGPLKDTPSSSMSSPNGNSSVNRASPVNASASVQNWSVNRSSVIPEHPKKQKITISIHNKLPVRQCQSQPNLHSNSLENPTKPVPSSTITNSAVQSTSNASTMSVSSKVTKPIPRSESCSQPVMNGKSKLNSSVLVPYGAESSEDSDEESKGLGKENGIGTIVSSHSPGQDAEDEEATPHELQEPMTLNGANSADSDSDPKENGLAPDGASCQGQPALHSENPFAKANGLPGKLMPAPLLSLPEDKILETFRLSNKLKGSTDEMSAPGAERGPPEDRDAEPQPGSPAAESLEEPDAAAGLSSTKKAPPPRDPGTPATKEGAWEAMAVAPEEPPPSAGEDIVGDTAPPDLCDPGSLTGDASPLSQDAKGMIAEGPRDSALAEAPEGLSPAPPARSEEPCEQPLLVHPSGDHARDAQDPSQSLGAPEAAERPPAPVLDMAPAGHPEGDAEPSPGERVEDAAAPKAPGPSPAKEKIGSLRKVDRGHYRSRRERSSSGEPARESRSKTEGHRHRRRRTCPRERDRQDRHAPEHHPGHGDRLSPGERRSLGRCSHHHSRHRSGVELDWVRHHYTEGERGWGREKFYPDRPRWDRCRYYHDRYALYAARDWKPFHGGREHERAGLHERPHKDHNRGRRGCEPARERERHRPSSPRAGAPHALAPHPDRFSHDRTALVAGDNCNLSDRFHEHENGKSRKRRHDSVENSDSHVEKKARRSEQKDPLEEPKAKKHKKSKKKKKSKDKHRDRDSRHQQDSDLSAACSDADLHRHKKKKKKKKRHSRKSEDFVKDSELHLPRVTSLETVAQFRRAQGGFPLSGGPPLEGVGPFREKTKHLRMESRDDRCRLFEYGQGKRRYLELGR
In a few lines:
(§1)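 Global-median-normalised Spectronaut label-free quantities were compared by unpaired t-test, and values are average log2 ratios of fragment over vehicle. Only proteins with ≥2 unique peptides were used. HEK293T lysate (495 µg per sample) was treated in triplicate with fragment at 200 µM or vehicle for 3 h and then with Biotin-Ahx-Ub-VS at 0.5 µM final for 1 h. Labelled DUBs were then NeutrAvidin-enriched, digested with LysC and trypsin, and run by diaPASEF LC-MS/MS.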

In a further assay the target is USP46 (UniProt P62068). The gist of the method: as §1
USP46, sequence (P62068 whole entry): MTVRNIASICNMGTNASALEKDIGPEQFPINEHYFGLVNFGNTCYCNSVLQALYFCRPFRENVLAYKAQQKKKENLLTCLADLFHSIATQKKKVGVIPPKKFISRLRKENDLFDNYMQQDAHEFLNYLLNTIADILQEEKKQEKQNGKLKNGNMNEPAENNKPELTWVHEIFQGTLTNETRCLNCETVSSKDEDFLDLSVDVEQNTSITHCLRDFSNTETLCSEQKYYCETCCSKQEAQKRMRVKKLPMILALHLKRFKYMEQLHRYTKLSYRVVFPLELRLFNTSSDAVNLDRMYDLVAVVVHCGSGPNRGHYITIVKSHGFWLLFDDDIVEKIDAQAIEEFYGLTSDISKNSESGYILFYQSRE
A further assay has as its target T2, USP47 (UniProt Q96K76).
T2 sequence (whole entry): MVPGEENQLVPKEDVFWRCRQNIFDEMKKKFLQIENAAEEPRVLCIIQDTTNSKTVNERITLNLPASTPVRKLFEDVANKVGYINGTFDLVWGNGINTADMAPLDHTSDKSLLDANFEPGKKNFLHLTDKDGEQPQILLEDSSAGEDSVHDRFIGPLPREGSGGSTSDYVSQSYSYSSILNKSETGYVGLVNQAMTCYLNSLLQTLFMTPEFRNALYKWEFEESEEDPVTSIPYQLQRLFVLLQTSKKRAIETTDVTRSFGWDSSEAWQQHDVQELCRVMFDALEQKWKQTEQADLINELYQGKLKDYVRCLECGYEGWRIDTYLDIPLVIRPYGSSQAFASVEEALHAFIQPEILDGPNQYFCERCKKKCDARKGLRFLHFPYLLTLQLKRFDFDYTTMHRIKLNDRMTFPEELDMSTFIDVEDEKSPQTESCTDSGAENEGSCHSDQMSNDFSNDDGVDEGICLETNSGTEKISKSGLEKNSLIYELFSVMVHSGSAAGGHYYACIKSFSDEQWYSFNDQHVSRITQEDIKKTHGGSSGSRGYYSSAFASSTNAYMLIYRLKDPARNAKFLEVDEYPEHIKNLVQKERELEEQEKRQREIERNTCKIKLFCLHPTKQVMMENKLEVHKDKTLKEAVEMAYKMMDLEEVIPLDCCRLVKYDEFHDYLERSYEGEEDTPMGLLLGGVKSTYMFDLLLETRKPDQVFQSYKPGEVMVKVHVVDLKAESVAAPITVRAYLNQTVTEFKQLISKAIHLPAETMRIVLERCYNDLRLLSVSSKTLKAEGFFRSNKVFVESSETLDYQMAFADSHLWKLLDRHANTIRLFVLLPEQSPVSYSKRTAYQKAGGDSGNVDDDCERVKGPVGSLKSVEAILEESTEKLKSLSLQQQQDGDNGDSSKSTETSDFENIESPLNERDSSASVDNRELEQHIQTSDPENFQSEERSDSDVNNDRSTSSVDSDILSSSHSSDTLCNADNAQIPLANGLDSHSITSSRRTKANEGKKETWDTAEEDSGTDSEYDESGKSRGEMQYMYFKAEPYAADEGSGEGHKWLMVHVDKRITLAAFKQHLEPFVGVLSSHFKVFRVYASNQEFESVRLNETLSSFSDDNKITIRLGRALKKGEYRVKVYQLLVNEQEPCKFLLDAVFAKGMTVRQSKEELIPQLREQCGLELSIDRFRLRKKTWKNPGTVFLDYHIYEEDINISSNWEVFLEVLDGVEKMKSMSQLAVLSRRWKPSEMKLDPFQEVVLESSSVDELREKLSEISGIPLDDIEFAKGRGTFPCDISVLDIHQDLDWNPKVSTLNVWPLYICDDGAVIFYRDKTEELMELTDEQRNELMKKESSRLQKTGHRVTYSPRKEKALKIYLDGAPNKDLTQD
The gist of the method: as §1

In a further assay the target is T3, USP48 (UniProt Q86UV5).
T3 sequence (whole entry): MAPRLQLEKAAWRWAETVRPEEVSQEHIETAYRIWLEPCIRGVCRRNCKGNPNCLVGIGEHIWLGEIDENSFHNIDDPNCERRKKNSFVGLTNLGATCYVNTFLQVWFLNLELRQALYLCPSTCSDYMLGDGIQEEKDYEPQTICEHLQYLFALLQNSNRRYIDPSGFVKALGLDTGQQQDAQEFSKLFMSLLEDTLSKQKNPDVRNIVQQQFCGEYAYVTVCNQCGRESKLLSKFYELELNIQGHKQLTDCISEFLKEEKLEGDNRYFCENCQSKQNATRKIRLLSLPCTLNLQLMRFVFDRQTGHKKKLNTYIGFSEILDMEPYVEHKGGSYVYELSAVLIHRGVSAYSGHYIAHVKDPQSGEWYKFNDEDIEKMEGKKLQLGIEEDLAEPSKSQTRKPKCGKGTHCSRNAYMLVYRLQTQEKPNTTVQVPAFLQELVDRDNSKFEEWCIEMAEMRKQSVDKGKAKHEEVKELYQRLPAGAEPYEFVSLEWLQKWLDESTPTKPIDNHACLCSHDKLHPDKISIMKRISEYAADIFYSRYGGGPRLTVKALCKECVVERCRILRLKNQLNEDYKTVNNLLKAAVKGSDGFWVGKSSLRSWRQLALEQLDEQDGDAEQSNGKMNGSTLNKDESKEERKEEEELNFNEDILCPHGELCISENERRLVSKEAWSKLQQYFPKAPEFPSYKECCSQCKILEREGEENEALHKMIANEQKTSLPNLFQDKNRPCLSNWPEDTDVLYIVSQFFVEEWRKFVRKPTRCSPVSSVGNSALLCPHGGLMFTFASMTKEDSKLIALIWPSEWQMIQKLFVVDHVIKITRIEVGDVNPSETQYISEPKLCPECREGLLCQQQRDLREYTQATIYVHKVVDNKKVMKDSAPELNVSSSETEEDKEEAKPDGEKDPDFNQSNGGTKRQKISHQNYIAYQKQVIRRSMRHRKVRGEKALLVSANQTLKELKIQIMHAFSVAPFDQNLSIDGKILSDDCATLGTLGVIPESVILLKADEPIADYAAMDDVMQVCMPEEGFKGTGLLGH
The gist of the method:
as §1

In the next assay the target is T4, USP5 (UniProt P45974).
T4 sequence (whole entry): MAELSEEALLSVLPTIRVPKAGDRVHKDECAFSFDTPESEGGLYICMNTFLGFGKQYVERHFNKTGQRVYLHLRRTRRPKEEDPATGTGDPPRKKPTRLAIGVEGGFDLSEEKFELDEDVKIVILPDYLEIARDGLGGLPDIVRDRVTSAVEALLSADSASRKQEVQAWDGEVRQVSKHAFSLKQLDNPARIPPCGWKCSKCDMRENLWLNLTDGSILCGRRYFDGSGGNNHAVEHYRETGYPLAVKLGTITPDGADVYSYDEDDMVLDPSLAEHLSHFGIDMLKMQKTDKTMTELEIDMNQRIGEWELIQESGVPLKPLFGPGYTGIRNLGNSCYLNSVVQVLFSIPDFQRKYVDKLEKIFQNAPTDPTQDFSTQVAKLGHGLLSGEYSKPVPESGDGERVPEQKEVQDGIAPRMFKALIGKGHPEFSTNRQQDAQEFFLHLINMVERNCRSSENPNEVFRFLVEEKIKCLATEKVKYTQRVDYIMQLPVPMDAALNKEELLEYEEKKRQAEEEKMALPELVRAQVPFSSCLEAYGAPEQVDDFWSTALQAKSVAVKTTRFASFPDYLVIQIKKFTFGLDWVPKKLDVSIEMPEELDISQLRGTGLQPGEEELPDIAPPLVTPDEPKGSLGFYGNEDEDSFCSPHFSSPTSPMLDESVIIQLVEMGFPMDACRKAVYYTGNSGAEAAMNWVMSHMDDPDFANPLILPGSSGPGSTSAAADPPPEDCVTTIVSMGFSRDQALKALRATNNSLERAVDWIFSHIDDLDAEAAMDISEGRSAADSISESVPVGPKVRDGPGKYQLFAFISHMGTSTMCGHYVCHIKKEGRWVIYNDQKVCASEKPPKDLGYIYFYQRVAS
The gist of the method: as §1

Another assay concerns the target USP54 (UniProt Q70EL1). The gist of the method:
as §1

For another assay, the target named is USP7 (UniProt Q93009). In a few lines:
as §1

In the next assay the target is T5, USP8 (UniProt P40818).
T5 sequence (whole entry): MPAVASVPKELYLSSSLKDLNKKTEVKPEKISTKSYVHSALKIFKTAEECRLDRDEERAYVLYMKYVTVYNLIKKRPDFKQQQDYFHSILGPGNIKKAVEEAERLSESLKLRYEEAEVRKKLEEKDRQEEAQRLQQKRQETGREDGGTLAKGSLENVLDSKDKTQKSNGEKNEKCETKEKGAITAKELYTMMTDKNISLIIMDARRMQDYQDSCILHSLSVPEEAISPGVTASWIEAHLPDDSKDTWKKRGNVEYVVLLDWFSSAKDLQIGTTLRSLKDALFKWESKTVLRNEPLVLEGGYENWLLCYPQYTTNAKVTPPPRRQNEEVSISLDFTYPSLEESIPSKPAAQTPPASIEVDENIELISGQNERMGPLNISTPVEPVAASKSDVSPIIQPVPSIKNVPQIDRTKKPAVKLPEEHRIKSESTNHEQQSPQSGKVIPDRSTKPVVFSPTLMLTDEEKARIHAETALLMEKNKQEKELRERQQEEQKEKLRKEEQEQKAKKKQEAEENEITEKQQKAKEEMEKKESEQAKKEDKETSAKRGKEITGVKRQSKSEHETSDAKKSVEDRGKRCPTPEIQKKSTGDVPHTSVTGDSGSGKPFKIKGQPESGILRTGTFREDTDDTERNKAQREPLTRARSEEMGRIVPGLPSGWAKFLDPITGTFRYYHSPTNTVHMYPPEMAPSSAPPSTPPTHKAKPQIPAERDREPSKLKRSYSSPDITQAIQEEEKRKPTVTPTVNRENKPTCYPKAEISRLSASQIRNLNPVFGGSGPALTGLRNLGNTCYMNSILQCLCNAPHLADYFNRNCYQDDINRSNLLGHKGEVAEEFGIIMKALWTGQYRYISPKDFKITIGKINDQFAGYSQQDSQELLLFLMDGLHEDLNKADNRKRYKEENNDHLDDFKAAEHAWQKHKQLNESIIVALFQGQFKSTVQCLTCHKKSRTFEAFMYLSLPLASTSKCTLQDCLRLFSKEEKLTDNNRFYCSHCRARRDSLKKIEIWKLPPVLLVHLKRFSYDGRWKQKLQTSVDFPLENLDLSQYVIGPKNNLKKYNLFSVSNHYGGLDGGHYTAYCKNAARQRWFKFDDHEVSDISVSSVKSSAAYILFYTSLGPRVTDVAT
In a few lines: as §1

The target in the next assay is USP9X (UniProt Q93008). In a few lines: as §1
USP9X, sequence (Q93008 whole entry): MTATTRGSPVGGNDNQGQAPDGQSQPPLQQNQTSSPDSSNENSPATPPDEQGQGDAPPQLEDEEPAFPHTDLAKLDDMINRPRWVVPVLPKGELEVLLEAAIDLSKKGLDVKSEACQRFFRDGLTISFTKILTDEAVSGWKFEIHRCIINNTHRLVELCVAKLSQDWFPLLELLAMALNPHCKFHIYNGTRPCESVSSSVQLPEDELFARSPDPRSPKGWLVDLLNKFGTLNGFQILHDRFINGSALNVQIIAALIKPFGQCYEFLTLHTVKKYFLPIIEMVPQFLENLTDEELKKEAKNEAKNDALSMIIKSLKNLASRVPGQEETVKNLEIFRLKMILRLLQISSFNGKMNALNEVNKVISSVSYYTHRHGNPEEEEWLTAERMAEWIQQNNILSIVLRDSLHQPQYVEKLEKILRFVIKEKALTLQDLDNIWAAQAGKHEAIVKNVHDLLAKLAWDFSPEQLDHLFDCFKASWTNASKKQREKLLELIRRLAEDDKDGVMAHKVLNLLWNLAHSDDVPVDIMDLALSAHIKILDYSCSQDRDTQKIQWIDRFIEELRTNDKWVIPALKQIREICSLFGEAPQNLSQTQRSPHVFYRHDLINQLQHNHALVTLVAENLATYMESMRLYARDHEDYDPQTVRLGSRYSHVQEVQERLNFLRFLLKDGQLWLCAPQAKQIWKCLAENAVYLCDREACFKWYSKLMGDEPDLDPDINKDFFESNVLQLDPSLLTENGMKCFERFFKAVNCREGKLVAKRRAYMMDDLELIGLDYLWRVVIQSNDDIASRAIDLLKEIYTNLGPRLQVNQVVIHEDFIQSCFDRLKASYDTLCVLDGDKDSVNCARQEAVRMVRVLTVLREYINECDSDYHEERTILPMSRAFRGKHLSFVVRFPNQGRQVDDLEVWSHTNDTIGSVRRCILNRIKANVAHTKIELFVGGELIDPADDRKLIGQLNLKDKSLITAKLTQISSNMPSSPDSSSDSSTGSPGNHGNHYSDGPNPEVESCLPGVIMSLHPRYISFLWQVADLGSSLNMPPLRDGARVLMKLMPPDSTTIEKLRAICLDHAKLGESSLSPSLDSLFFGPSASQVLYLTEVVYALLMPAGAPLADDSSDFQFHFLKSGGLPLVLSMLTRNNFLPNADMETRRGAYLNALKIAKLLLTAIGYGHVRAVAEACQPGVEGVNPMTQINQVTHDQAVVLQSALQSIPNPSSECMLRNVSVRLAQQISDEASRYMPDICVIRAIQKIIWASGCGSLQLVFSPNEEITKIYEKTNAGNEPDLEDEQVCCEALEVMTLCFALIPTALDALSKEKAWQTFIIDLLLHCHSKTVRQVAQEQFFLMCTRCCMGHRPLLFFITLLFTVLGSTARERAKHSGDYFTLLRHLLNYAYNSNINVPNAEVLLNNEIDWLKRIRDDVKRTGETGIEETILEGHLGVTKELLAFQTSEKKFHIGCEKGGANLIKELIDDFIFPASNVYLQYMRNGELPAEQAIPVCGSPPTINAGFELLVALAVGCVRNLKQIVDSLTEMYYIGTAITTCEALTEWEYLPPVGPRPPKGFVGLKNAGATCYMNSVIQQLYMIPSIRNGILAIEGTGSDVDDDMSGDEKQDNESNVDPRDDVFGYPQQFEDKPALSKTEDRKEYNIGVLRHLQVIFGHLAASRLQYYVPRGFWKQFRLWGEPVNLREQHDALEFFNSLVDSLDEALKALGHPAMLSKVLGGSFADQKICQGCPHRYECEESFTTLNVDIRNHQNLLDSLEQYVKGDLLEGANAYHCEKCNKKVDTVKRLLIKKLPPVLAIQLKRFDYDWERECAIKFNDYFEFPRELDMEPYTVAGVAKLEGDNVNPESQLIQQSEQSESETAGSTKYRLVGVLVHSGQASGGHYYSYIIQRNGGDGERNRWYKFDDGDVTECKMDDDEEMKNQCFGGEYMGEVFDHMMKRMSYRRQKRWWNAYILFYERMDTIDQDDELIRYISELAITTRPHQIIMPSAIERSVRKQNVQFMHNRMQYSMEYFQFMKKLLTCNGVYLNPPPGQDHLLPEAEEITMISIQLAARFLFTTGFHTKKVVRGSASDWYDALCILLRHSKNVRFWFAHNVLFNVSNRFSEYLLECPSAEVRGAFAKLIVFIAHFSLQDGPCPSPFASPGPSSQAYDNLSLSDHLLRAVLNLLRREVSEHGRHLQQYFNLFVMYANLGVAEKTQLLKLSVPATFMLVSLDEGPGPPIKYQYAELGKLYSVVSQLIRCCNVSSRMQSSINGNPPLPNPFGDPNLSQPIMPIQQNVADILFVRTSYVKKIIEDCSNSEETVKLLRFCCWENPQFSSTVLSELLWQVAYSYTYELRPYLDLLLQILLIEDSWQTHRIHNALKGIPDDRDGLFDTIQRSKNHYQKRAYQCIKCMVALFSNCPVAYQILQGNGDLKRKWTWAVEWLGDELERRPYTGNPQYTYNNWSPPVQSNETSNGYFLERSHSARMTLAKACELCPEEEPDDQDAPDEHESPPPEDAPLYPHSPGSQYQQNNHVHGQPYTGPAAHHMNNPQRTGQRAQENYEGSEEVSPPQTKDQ
Another assay concerns the target UniProt O00487. In a few lines:
as §1

UniProt O00487, sequence (O00487 whole entry): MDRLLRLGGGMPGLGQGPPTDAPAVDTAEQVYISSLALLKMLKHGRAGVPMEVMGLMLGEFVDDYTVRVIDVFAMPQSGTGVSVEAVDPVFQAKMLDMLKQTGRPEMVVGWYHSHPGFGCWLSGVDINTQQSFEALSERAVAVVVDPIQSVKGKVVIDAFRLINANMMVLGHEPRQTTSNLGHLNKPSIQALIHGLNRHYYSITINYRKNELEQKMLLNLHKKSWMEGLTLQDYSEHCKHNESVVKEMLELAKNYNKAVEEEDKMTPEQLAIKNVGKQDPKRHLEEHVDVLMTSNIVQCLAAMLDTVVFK
USP7, sequence (Q93009 whole entry, looked up): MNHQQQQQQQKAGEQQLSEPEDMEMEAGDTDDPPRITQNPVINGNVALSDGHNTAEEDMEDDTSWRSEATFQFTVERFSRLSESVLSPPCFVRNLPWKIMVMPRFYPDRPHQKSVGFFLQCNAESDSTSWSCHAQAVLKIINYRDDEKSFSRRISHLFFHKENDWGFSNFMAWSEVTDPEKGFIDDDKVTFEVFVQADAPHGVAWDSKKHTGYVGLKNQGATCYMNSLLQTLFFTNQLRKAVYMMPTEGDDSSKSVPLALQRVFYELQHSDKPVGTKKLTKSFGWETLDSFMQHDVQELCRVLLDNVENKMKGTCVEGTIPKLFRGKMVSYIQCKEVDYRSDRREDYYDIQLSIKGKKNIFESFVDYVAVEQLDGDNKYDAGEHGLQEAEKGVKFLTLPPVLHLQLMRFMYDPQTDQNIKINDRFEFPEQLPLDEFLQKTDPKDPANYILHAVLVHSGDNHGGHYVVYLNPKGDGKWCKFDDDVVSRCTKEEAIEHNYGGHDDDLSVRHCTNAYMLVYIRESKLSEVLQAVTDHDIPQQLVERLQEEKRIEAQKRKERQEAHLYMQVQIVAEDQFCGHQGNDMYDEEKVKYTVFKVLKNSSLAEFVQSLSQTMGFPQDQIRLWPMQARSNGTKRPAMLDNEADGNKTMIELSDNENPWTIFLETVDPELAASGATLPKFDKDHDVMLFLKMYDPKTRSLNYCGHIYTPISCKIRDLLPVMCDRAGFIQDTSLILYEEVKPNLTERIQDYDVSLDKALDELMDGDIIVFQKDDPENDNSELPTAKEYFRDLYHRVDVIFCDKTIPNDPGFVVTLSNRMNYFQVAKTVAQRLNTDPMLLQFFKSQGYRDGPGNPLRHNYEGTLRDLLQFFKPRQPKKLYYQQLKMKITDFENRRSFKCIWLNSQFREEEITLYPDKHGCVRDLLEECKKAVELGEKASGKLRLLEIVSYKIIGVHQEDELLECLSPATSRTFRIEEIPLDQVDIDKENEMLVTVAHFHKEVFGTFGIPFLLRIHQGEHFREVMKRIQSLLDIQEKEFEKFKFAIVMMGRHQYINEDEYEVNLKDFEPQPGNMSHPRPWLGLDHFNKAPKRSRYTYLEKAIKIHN

Turning to `CCC1c2ccsc2CCN1C(=O)CCl` (stereo not given), the “log2 ratio of Biotin-Ahx-Ub-VS probe labelling” value with USP42 was 0.624; with USP46 it was -0.333; with USP47 it was -0.618; in the assay with USP48, -0.725; with USP5, -0.159; in the assay with USP54, -0.451. Also, the “log2 ratio of Biotin-Ahx-Ub-VS probe labelling” value in the assay with USP7 was -1.23 (active); with USP8, -0.157; in the assay with USP9X, -0.309; with UniProt O00487, -0.0357.
